From PubChem BioAssay AID1850 (Southern Research Specialized Biocontainment Screening …, 2009)
Out of some 310,000 compounds screened, about 1,000 (0.32%) were called active. Not all results are given here. Measured potencies and affinities stand elsewhere. Values without a mark were called inactive. No rule for the calls is given here.

Assay: PhoP regulon inhibitors, Salmonella typhi PhoP promoter GFP reporter, confirmatory (AID 1850);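 also: 0% = induced wells with vehicle and 100% = uninduced wells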
Conditions: fluorescence, 4 h, at 50 µM, hits give high values

Compound	inhibition
COc1ccc(CCC(=O)NCCS(=O)(=O)N2CCN(c3ccc(F)cc3)CC2)cc1	3.06%
O=C(c1ccccc1)N1N=C(C(F)(F)F)CC1(O)c1ccc(F)cc1 (configuration not stated)	-5.13%
CCOC(=O)c1ccc(S(=O)(=O)N2CCN(C(=O)CSc3nc4ccccc4o3)CC2)cc1	1.15%
CC(=O)c1c(C(C)=O)c(C)n(NC(=O)c2ccc(Cl)cc2)c1C	2.98%
CN(C)C1=NCC(CSC(=N)N)S1 (configuration not stated)	-1.53%
CCOc1ccc(N2CC(C(=O)Nc3ccc4c(c3)OCO4)CC2=O)cc1 (configuration not stated)	2.26%
Cc1ccc(C(=O)Nc2nnc(S(=O)(=O)N3CCC(C)CC3)s2)cc1	4.17%
O=C(COC(=O)c1ccc(Cl)c(S(=O)(=O)N2CCCC2)c1)NC1CCCCC1	5.96%
CCOc1ccc(Nc2cc(C)c3ccccc3n2)cc1	10.8%
COc1c2ccccc2c(OC)c2ccccc12	-8.01%
Cc1c2ccccc2nc2ccccc12	-14.3%
CCOc1ccc(Nc2nc3ccccc3c(=O)s2)cc1	10.5%
CCOC(=O)C(Cc1ccccc1)NC(=O)CNC(=O)CNC(=O)OCc1ccccc1 (configuration not stated)	4.1%
CC1CCCCN1C(=O)COC(=O)c1cc([N+](=O)[O-])ccc1N (configuration not stated)	0.19%
COCCN(C(=O)COC(=O)CC1CCCCC1)c1c(N)n(Cc2ccccc2)c(=O)[nH]c1=O	-6.56%
COc1ccc(/C=C(\NC(=O)c2ccco2)C(=O)NCCc2nc3ccccc3[nH]2)cc1	4.61%
Cc1cc(N(CCCl)CCCl)ccc1/C=N/N=C(\N)c1cnccn1	1.24%
CC(C)(C)c1ccc(C(=O)NCC(=O)OCC(=O)Nc2nc(-c3ccc(F)cc3)cs2)cc1	6.97%
Cc1ccc(C)c2[nH]c(=O)c(CN(CC3CCCO3)S(=O)(=O)c3ccc4c(c3)OCCO4)cc12 (configuration not stated)	-7.59%
NC(=O)CN1CCN(CCN2C(=O)c3cccc4cccc(c34)C2=O)CC1	10.1%
CCN(CC)CCN1C(=O)c2cccc3cc(N)cc(c23)C1=O	6.76%

Compound	inhibition
COCCNCCCOc1ccc(C(C)(C)c2ccccc2)cc1	3.55%
COCCCNCCCOc1ccc(C(C)(C)c2ccccc2)cc1	0.01%
CC(C)(c1ccccc1)c1ccc(OCCN2CCOCC2)cc1	-18%
Cc1ccc(OCCCCCCN2CCNCC2)cc1	11.8%
CC1CCN(CCCCOc2ccc(C(C)(C)C)cc2)CC1	-0.73%
CC(C)(C)c1ccc(OCCCN2CCCC2)cc1	-5.11%
Cn1c(SCC(=O)Nc2ccc3c(c2)OCCO3)nnc1-c1ccccn1	-2.36%
COCCNc1c([N+](=O)[O-])c(=O)n(-c2ccccc2)c2ccccc12	-1%
Cn1c(N)c(N2CCN(c3ccccc3)CC2)c(=O)[nH]c1=O	-2.5%
O=C(COC(=O)CCC(=O)c1ccc(F)cc1)NCc1ccco1	11.3%
COC(=O)c1sc2ccccc2c1NC(=O)c1ccc(S(=O)(=O)N2CCCCC2)cc1	10.9%
CN(CCOc1ccc(Cl)cc1)C(=O)C1CCN(C(=O)c2ccc(Cl)cc2)CC1	-3.38%
CCCC(=O)NC(c1cccs1)c1cc([N+](=O)[O-])c2cccnc2c1O (configuration not stated)	-5.59%
CCCC(=O)NC(c1ccco1)c1cc(Cl)c2cccnc2c1O (configuration not stated)	-13.5%
CC(C)C(=O)NC(c1cccs1)c1cc([N+](=O)[O-])c2cccnc2c1O (configuration not stated)	-8.78%
CC(=O)NC(c1ccccc1)c1cc([N+](=O)[O-])c2cccnc2c1O (configuration not stated)	0.16%
COc1ccc(S(=O)(=O)N2CCOCC2)cc1N=Nc1sc(N)nc1-c1ccccc1	0.93%
CCCCCOC(=O)CC(C(=O)OCCCCC)N1CCCCC1 (configuration not stated)	1.36%
CCCCCCCCCCOC(=O)C[N+](C)(C)C/C=C(/C)Cl	-3.67%
CCCCOC(=O)C1CCCC(C(=O)OCCCC)N1 (configuration not stated)	2.58%
CCCCCCCCOC(=O)C[N+](C)(C)C/C=C(/C)Cl	-1.52%

Compound	inhibition
CC12CN3CCN(CC(C3)/C1=N/NC(=O)Nc1ccccc1)C2	3.04%
CCOc1ccc(NC(=O)CN(C)C(=O)c2cn3ccccc3n2)cc1OCC	-2.5%
O=C(c1ccc(F)cc1)C1CCN(C(=S)Nc2ccc(F)cc2)CC1	1.13%
C/C(=N\NC(=O)c1nnn(-c2nonc2N)c1-c1ccc2c(c1)OCO2)c1ccccc1	-37.7%
CC1CN(CCOc2ccc(Cl)cc2Cl)CC(C)O1 (configuration not stated)	10.8%
CC1CC(C)CN(CCOc2cccc(Cl)c2Cl)C1 (configuration not stated)	-0.58%
CC1CC(C)CN(S(=O)(=O)N2CCCC(C(=O)NCCc3ccccc3)C2)C1 (configuration not stated)	6.06%
NS(=O)(=O)c1ccc(CCNC(=O)c2cc([N+](=O)[O-])ccc2N2CCCCC2)cc1	7.9%
O=C(CCc1ccc(S(=O)(=O)N2CCOCC2)cc1)N1CCN(Cc2ccc3c(c2)OCO3)CC1	-0.09%
CCN1CCN(CCNC(=O)c2ccc3c(c2)N(Cc2ccc(F)cc2)C(=O)c2ccccc2S3=O)CC1 (configuration not stated)	-3.27%
CCN1CCN(CCNC(=O)c2ccc(/C=C3/Sc4ccccc4N(Cc4cccc(Cl)c4)C3=O)cc2)CC1	47.7%
Cc1ccc(C(=O)Nc2cccc(C(=O)NC3CCCCC3)c2)cc1	7.56%
CCOC(=O)c1c(C)c(-c2ccccc2)n(CC(=O)N2CCN(C)CC2)c1C	-2.34%
O=C1Nc2ccccc2C1=Nc1cccc([N+](=O)[O-])c1	6.17%
O=C1Nc2ccccc2Nc2ccc([N+](=O)[O-])cc21	-12.2%
COc1ccccc1OCc1ccc(C(=O)NCc2ccco2)o1	-2.77%
COc1ccc2cc(C(=O)N/N=C/c3sc4ccccc4c3O)ccc2c1	-4.14%
O=C(N/N=C/c1sc2ccccc2c1O)c1ccccc1	-3.49%
COc1ccc(C(=O)N/N=C/c2c[nH]c3ccccc23)cc1	4.58%
O=C(N/N=C/c1ccccc1O)c1cccc2ccccc12	3.31%
